Laboratory results published in PubChem BioAssay (NCI).
The panel holds about 83,000 compounds, 20% with a hit somewhere; the sample as a whole holds those more often.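 In brief: 96-well plates, 48 h treatment, single concentration, percent growth endpoint.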 Activity calls are given as the source filed them. Rule for the calls: active = growth percent below 10; inactive = the rest.

Assays:
Experiment in all cases: NCI-60 one-dose screen, 48 h (100 = growth as untreated, 0 = no growth, -100 = all killed)
Settings in all cases: 10 µM unless noted
[1] = system: DU-145 prostate
[2] = system: K-562 leukemia
[3] = system: MALME-3M melanoma
[4] = system: MDA-MB-231 breast
[5] = system: RXF 393 renal
[6] = system: SF-268 CNS
[7] = system: SF-295 CNS
[8] = system: UACC-257 melanoma
[9] = system: M14 melanoma
[10] = system: HCT-15 colon
[11] = system: HT29 colon
[12] = system: SNB-75 CNS
[13] = system: U251 CNS
[14] = system: PC-3 prostate
[15] = system: SK-MEL-5 melanoma
[16] = system: UACC-62 melanoma
[17] = system: LOX IMVI melanoma
[18] = system: SK-MEL-28 melanoma
[19] = system: SF-539 CNS
[20] = system: SNB-19 CNS

Structure (SMILES) | growth [1] | growth [2] | growth [3] | growth [4] | growth [5] | growth [6] | growth [7] | growth [8] | growth [9] | growth [10] | growth [11] | growth [12] | growth [13] | growth [14] | growth [15] | growth [16] | growth [17] | growth [18] | growth [19] | growth [20]
CSc1ccc(N=C=C(c2ccccc2)c2ccccc2)cc1 | 109% (inactive) | 60.4% (inactive) | 105% (inactive) | 84.7% (inactive) | 105% (inactive) | 95.8% (inactive) | 96.1% (inactive) | 93.3% (inactive) | 80.4% (inactive) | 87.3% (inactive) | 87.3% (inactive) | 84.7% (inactive) | 86.4% (inactive) | 84.6% (inactive) | 99.6% (inactive) | 83.1% (inactive) | 70.2% (inactive) | 99.2% (inactive) | – | –
CCCCCCCCCCCCCCCCNCCC[C@@H](C)[C@H]1CC[C@H]2[C@@H]3[C@H](OCCCN)C[C@@H]4C[C@H](OCCCN)CC[C@]4(C)[C@H]3C[C@H](OCCCN)[C@]12C | -82.2% (active) | -34.7% (active) | -60.7% (active) | -98.2% (active) | -41.2% (active) | -38.2% (active) | – | – | -28.7% (active) | 7.08% (active) | -41% (active) | -64.8% (active) | – | -14.4% (active) | 3.14% (active) | -64.2% (active) | -60.4% (active) | -64.7% (active) | -68% (active) | -66.6% (active)
CC(=O)C1=C(O)C=C2Oc3c(C(=O)/C=C/c4ccccc4)c(O)c(C)c(O)c3[C@]2(C)C1=O | 57% (inactive) | 24.9% (inactive) | 74.2% (inactive) | 61.2% (inactive) | 62.9% (inactive) | 35.2% (inactive) | 19.5% (inactive) | 44.5% (inactive) | 36.1% (inactive) | 25.3% (inactive) | 32.6% (inactive) | 87.1% (inactive) | 7.84% (active) | 24.2% (inactive) | 10.1% (inactive) | 32.9% (inactive) | 41.4% (inactive) | 43.1% (inactive) | – | –
COc1cc(C2CC(=O)Nc3c2cnn3Cc2ccco2)cc2c1OCCO2 (centres undefined) | 104% (inactive) | 29.6% (inactive) | 102% (inactive) | 101% (inactive) | 62.4% (inactive) | 82.5% (inactive) | 62% (inactive) | 82.2% (inactive) | 70.5% (inactive) | 64.9% (inactive) | 88.8% (inactive) | 77.5% (inactive) | 84.6% (inactive) | 97.6% (inactive) | 75.5% (inactive) | 75.8% (inactive) | – | 75.7% (inactive) | – | –
NC1=CSC2=N/C(=C\c3ccc(Cl)cc3)C(=O)N12 | 77.9% (inactive) | 40.1% (inactive) | 64.9% (inactive) | 83.2% (inactive) | 65.7% (inactive) | 90.4% (inactive) | – | – | 76.8% (inactive) | 66.7% (inactive) | 62.6% (inactive) | 87.4% (inactive) | – | 80.6% (inactive) | 72.6% (inactive) | 90.3% (inactive) | 50.6% (inactive) | – | 90.4% (inactive) | 87% (inactive)
Oc1cc(O)c2c(=S)cc(-c3ccc(Cl)cc3)oc2c1 | 36.9% (inactive) | 28.2% (inactive) | 22.7% (inactive) | 21.6% (inactive) | 64.6% (inactive) | 36.8% (inactive) | 91.4% (inactive) | 32.9% (inactive) | 31.4% (inactive) | 25.4% (inactive) | 92.8% (inactive) | 48.3% (inactive) | 19.6% (inactive) | – | 3.09% (active) | 22.6% (inactive) | 38.6% (inactive) | 40.5% (inactive) | – | –
COc1ccc2nc3cc(Cl)ccc3c(N3CCN(c4ccnc(N5CCN(C)CC5)n4)CC3)c2c1 | 3.84% (active) | -36.1% (active) | 83.8% (inactive) | 28.3% (inactive) | 10.5% (inactive) | 52.8% (inactive) | 93.9% (inactive) | 90.7% (inactive) | 58.5% (inactive) | -23.2% (active) | -69.4% (active) | 90.6% (inactive) | 46.1% (inactive) | 63.4% (inactive) | 84.7% (inactive) | – | -62.5% (active) | 28.7% (inactive) | – | –
O=C1Nc2ccccc2/C1=C/C(=N/c1nnc(-c2ccccc2)s1)c1ccccc1 | 34.4% (inactive) | 20.4% (inactive) | 37.8% (inactive) | 54.5% (inactive) | 27.1% (inactive) | 60.4% (inactive) | – | – | 75.7% (inactive) | 19.8% (inactive) | -36.3% (active) | 78.7% (inactive) | – | 78.4% (inactive) | 93.9% (inactive) | 71.5% (inactive) | -86.3% (active) | 86.4% (inactive) | 52.7% (inactive) | 103% (inactive)
C[C@]12C[C@@H](c3ccoc3)OC(=O)[C@@H]1CC[C@]1(C)[C@@H]2CC[C@@H](O)[C@]1(C)O | 73% (inactive) | 39.8% (inactive) | 81.6% (inactive) | 74.6% (inactive) | 102% (inactive) | 106% (inactive) | 51.7% (inactive) | 83% (inactive) | 82.4% (inactive) | 85.4% (inactive) | 68.3% (inactive) | 62.3% (inactive) | 66.5% (inactive) | 60.5% (inactive) | 76.2% (inactive) | 76.1% (inactive) | 70.5% (inactive) | 94.1% (inactive) | – | –
O=C1Nc2ccccc2C12CC(c1ccccc1)=NN2 (centres undefined) | 88.1% (inactive) | 18.5% (inactive) | 40.1% (inactive) | 55.4% (inactive) | 90.6% (inactive) | 67.1% (inactive) | – | – | 38.1% (inactive) | 33% (inactive) | 8.14% (active) | 38.4% (inactive) | – | 48.2% (inactive) | 30.5% (inactive) | 46.7% (inactive) | 48.4% (inactive) | 56.8% (inactive) | 47% (inactive) | 68.7% (inactive)
O=S(=O)(NCCCNc1cc(-c2cn(-c3ccccc3)nc2-c2cccc(O)c2)ccn1)c1ccccc1 | 53.7% (inactive) | 1.96% (active) | 37.2% (inactive) | 9.24% (active) | 36.7% (inactive) | 52.8% (inactive) | 11% (inactive) | – | 46.2% (inactive) | 9.91% (active) | 14.8% (inactive) | 51% (inactive) | 41.3% (inactive) | 21.5% (inactive) | 15.4% (inactive) | 50.1% (inactive) | 17% (inactive) | – | – | –
CCCCCCCCOC(=O)CC[C@@H](C)[C@H]1CC[C@H]2[C@@H]3[C@H](OC(=O)CCN)C[C@@H]4C[C@H](OC(=O)CCN)CC[C@]4(C)[C@H]3C[C@H](OC(=O)CCN)[C@]12C | 74.4% (inactive) | -74.5% (active) | 67.8% (inactive) | 69.3% (inactive) | 109% (inactive) | 69.7% (inactive) | – | – | 84.4% (inactive) | 102% (inactive) | 39.6% (inactive) | 63.9% (inactive) | – | 87.3% (inactive) | 97% (inactive) | 104% (inactive) | 63.2% (inactive) | 58.4% (inactive) | 56.3% (inactive) | 116% (inactive)
O=C(C[C@@H](C(=O)NCc1cccc(C(F)(F)F)c1)N1C(=O)[C@@H](N2C(=O)OC[C@@H]2c2ccccc2)[C@H]1/C=C/c1ccccc1)NC1CCN(Cc2ccccc2)CC1 | 67.2% (inactive) | -51% (active) | -17.1% (active) | 64.3% (inactive) | 74.4% (inactive) | 57.9% (inactive) | 102% (inactive) | 77.4% (inactive) | 83.2% (inactive) | 61.1% (inactive) | 2.51% (active) | 71.7% (inactive) | 70.9% (inactive) | 54.4% (inactive) | 43.1% (inactive) | 73.3% (inactive) | 23.9% (inactive) | 81.5% (inactive) | – | –
O=c1c2cccc3c(NC4CCCCC4)ccc(c32)c2nc3ccccc3n12 | 98.7% (inactive) | 66.9% (inactive) | 96.1% (inactive) | 82.3% (inactive) | 112% (inactive) | 99.5% (inactive) | – | – | 86.7% (inactive) | 74.8% (inactive) | 76.8% (inactive) | 83% (inactive) | – | 80% (inactive) | 66.1% (inactive) | 82.8% (inactive) | 73.4% (inactive) | 92.1% (inactive) | 96.2% (inactive) | 89.4% (inactive)
Cn1cc(-c2csc(-c3cn(C)c4ncccc34)n2)c2ccccc21 | 28% (inactive) | 14.8% (inactive) | 48.3% (inactive) | 52.2% (inactive) | 19.9% (inactive) | 50.6% (inactive) | 9.79% (active) | 61.1% (inactive) | 12.2% (inactive) | 26.5% (inactive) | 6.11% (active) | -4.48% (active) | 25.1% (inactive) | 35.7% (inactive) | 32.6% (inactive) | – | 36.8% (inactive) | 61.4% (inactive) | – | –
CCCCCN(CCCCC)CCC[C@@H](C)[C@H]1CC[C@H]2[C@@H]3[C@H](OCCCN)C[C@@H]4C[C@H](OCCCN)CC[C@]4(C)[C@H]3C[C@H](OCCCN)[C@]12C | 76.5% (inactive) | -19.4% (active) | 62.2% (inactive) | 37% (inactive) | 87.1% (inactive) | 87.5% (inactive) | – | – | 42.8% (inactive) | 72.3% (inactive) | 24.5% (inactive) | 70.6% (inactive) | – | 80.5% (inactive) | 25.1% (inactive) | 13.6% (inactive) | 3% (active) | 27.9% (inactive) | -21.9% (active) | 61% (inactive)
